Potency and affinity values are given separately.

The test system of this assay is Klebsiella pneumoniae. To be noted: Concentration 32 ug.mL-1;; ASSAY_TEST Inhibition of Bacterial Growth; detection method Absorption (OD600); MEDIA CAMHB; plate type 384well; NBS; CORNING #3640; time 18 hr.
By Inhibition is commonly meant the change of the read-out against control, counted positive when it falls. Turning to `COc1ccc(C)cc1NC(=O)Cn1nc2c3cc(-c4ccc(C)c(C)c4)nn3ccn2c1=O`, the Inhibition turned out to be 11.68%.

As for `Cc1c(Cl)cccc1NC(=O)Cn1nc2c(SCc3ccccc3)nccn2c1=O`, the Inhibition came out at 1.96%.

Turning to `Cc1ccc(Sc2ccc3nn(CC(=O)Nc4cccc(Cl)c4)c(=O)n3n2)cc1`, the Inhibition is listed as -1.6%.

In the case of `CC(C)c1nnc2c(=O)n(CC(=O)Nc3cccc(C#N)c3)c3ccccc3n12`, the Inhibition was 14.72%.

`COc1cccc(Sc2nc3ccccc3n3c(=O)n(CC(=O)Nc4ccc(Cl)cc4)nc23)c1`: the Inhibition was 2.35%.

For the compound `CCOc1ccc(NC(=O)Cn2nc3c(Sc4cccc(F)c4)nccn3c2=O)cc1`, the Inhibition was -0.38%.

Consider `Cc1cccc(NC(=O)Cn2nc3ccc(SC(C)(C)C)nn3c2=O)c1`, for which the Inhibition is on record as 5.1%.

As to `Cc1ccccc1NC(=O)Cn1nc2ccc(SC3CCCCC3)nn2c1=O`, the Inhibition is 2.21%.

In the case of `CCc1cccc(NC(=O)Cn2nc3nc(N4CCCCCC4)ccn3c2=O)c1`, the Inhibition is listed as 14.42%.

For `Cc1cccc(C)c1NC(=O)Cn1c(=O)c2nnc(C(C)C)n2c2ccccc21`, the Inhibition was 1.46%.

With `CCc1nnc2c(S(=O)(=O)N(Cc3cccc(C)c3)c3ccc(Cl)cc3)cccn12`, the Inhibition worked out at 3.49%.

With `Cc1cc(C)c(NC(=O)Cn2nc3ccc(-c4ccc(C)c(C)c4)nn3c2=O)c(C)c1`, the Inhibition was -8.22%.

Turning to `CC(C)c1nnc2c(SCC(=O)Nc3ccccc3Br)nc3ccccc3n12`, the Inhibition is on record as 12.82%.

For `O=C(Cn1nc2c(Oc3ccccc3)nccn2c1=O)Nc1ccccc1Cl`, the Inhibition is 5.8%.

As for `CC(C)Cn1c(=O)c2sccc2n2c(=O)n(CC(=O)N3CCC(Cc4ccccc4)CC3)nc12`, the Inhibition was -9.43%.

In the case of `COc1ccc(NC(=O)c2ccc3nn(CC(=O)Nc4ccc(C)c(F)c4)c(=O)n3c2)cc1`, the Inhibition came to 0.39%.

`Cc1cccc(Oc2nccn3c(=O)n(CC(=O)N4CCN(c5ccccc5F)CC4)nc23)c1C`: the Inhibition is recorded as -1.33%.

Turning to `O=S(=O)(c1ccc2nncn2c1)N(Cc1cc(F)cc(F)c1)c1ccc2c(c1)OCO2`, the Inhibition is reported as 11.56%.

With `COc1cccc(-n2ccn3c(SCC(=O)N4CCN(c5ccc(F)cc5)CC4)nnc3c2=O)c1`, the Inhibition came out at 8.66%.

Turning to `COc1ccc(-c2cc3c4nn(CC(=O)Nc5ccc(C)c(C)c5)c(=O)n4ccn3n2)cc1`, the Inhibition is 5.79%.

With `CCOc1ccc(NC(=O)Cn2nc3c(SCc4ccc(Cl)cc4)nccn3c2=O)cc1`, the Inhibition is listed as 5.7%.

Turning to `COc1ccc(C(=O)CSc2nnc3c(=O)n(-c4ccc(Br)cc4)ccn23)cc1`, the Inhibition came out at 6.12%.

Turning to `Cc1cc2nn(CC(=O)Nc3ccc(F)cc3C)c(=O)n2c(Nc2ccc(F)cc2)n1`, the Inhibition amounted to 7.08%.

In the case of `Cc1nnc2ccc(S(=O)(=O)N(Cc3cccc(F)c3)c3ccc(F)c(F)c3)cn12`, the Inhibition came out at 2.49%.

Regarding `COC(=O)c1ccccc1NC(=O)Cn1nc2c(Oc3ccc(C)cc3)nccn2c1=O`, the Inhibition came to 2.12%.

Regarding `COC(=O)c1cccc(NC(=O)Cn2nc3ccc(-c4ccc(C)c(C)c4)nn3c2=O)c1`, the Inhibition was determined as 6.94%.

As for `COc1ccccc1Cn1c(=O)c2sccc2n2c(=O)n(Cc3ccccc3)nc12`, the Inhibition is on record as 5.78%.

As to `COc1cccc(-n2ccn3c(SCC#N)nnc3c2=O)c1`, the Inhibition was 2.74%.

As for `Cc1nnc2c(SCC(=O)Nc3ccc(F)cc3F)nc3ccccc3n12`, the Inhibition is 16.48%.

As to `COc1ccc(NC(=O)Cn2nc3c(Oc4ccccc4)nccn3c2=O)cc1OC`, the Inhibition worked out at 4.37%.

As to `CCOc1ccc(-n2ccn3c(SCC(=O)Nc4ccc(C)c(C)c4)nnc3c2=O)cc1`, the Inhibition is -8.39%.

For `COc1ccc(-c2cc3c4nnc(SCC(=O)Nc5ccc(C#N)cc5)n4ccn3n2)cc1`, the Inhibition turned out to be 5.83%.

Consider `Cc1cc(F)ccc1NC(=O)Cn1nc2c(SCc3ccc(Cl)cc3)nccn2c1=O`, for which the Inhibition is 8.05%.

As for `Cc1ccc(-c2cc3c4nn(CC(=O)N5CCN(c6ccc(F)cc6)CC5)c(=O)n4ccn3n2)cc1C`, the Inhibition turned out to be 7.51%.

As for `COc1ccc(-c2cc3c4nnc(CCC(=O)NCc5ccc(OC)c(OC)c5)n4ccn3n2)cc1`, the Inhibition is recorded as 12.53%.

`CC(C)(C)NC(=O)Cn1nc2n(Cc3ccco3)c(=O)c3sccc3n2c1=O`: the Inhibition was determined as 9.07%.

Take `Cc1ccc(C)c(Cn2nc3ccc(-c4ccc(C)c(C)c4)nn3c2=O)c1`: the Inhibition is 12.73%.

With `O=c1n(Cc2cc(F)cc(F)c2)nc2ccc(-c3ccccc3)nn12`, the Inhibition stood at 18.79%.

With `Cc1nnc2ccc(S(=O)(=O)N(Cc3ccccc3)c3ccc(Cl)cc3)cn12`, the Inhibition is 0.23%.

(Values after ChEMBL document CHEMBL4513146, “CO-ADD screening of Karazin Kharkiv National University (Ukraine) compounds”.)
